This is a sample that favours compounds with a hit; in the whole collection about 11% have one here.
HPGD inh = blocks human HPGD enzyme activity | P15428 | purified HPGD, NADH fluorescence kinetic, PGE2 substrate | Potency, µM, inactives show top-dose activity change, negative = inhibition, most hits filed as inhibitors | hit rate 4.3% among 150,000 | AID 894; also: potency is read from the fitted curve at half-maximal effect
Target sequence (P15428 whole entry, looked up): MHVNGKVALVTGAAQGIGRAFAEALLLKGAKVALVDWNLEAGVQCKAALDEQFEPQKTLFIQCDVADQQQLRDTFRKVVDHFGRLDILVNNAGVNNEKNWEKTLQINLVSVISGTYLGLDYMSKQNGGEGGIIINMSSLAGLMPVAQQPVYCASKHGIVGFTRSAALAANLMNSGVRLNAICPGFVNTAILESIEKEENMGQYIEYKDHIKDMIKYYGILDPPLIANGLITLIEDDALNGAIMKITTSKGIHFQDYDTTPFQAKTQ
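20 nM HPGD preincubated 15 min at room temperature with compound in 50 mM Tris-HCl pH 8, 0.01% Tween 20. Started with 1 mM NAD+ and 30 uM prostaglandin E2; NADH fluorescence (360/450 nm) read 5 times over 30-s intervals, last minus first.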
PNC assembly inh = inhibitors of perinucleolar compartment assembly; PC3M PTB-GFP, PNC prevalence imaging, 16 h; stronger effect = lower value; activity change (PNC), negative = inhibition, % at 10 µM; hit rate 3.1% among 140,000; AID 2417;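 active = readout at or below -70, meaning at least 70% loss of cells showing the perinucleolar compartment, a nuclear body marking cancer cells; inconclusive = readout between -30 and a set limit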;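 also: plate controls were DMSO wells for no effect and camptothecin positive control wells for full effect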
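Read-out is percentage of cells bearing a perinucleolar compartment, from automated 20x imaging of fixed, Hoechst-stained PC3M PTB-GFP cells. Cells were seeded 4 h, then exposed 16 h to compound (23 nl of library stock) in duplicate plates.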
ALDH1A1 block = blocks purified human ALDH1A1 activity | Purified ALDH1A1, NADH fluorescence, propionaldehyde substrate | hit rate 7.3% among 220,000 | Potency, µM (series often up to 75.3 µM), without a hit: at the top dose activity, negative = inhibition, actives largely listed as inhibitors | P00352;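 also: potency is read from the fitted curve at half-maximal effect; plate controls were no enzyme wells and a reference inhibitor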
IMPase Li cell = membrane-permeable IMPase blocker, potentiated with lithium. CHO-M1 cells, IP1 TR-FRET (IP-One), carbachol + lithium. hit rate 0.35% among 210,000. Potency, µM (top dose mostly 59.4 µM), inactives show at the highest dose activity, negative = IMPase inhibition, usual class: inhibitors; active = well fitted inhibition curve with a large enough effect; inconclusive = small, poorly fitted or top-dose-only effect; inactive = no such curve, though single readings can be large or run the other way;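 also: IP1 builds up when IMPase is blocked and the TR-FRET signal falls; potency is read from the fitted curve at half-maximal effect; plate controls were basal vehicle for no effect and high inhibitor control for full effect; nearly all actives have a fitted effect of over 50% in size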
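Readout is a homogeneous TR-FRET IP1 immunoassay (Ex 320, Em 665 and 620), where raised cytosolic IP1 lowers signal. Cells were CHO-M1 treated 30 min at 37C with test compounds plus a little lithium; AC50 values came from Hill-equation fitting.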
IMPase inh = IMPase inhibition in cells | P97697 | CHO-M1 cells, IP1 accumulation, HTRF TR-FRET ratio | inhibition (IP1 accumulation), % at 46.1 µM | 120,000 tested, under 10 active | AID 901; active = well fitted curve in the direction sought with a large enough effect in the signal ratio, not every such curve was filed as active; inconclusive = small, poorly fitted or top-dose-only effect, or a change in a side signal; inactive = no such curve, though single readings can be large or run the other way; the % refers to the signal ratio;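 also: cells stimulated with carbachol in lithium chloride buffer; plate controls were DMSO basal wells for no effect and reference inhibitor wells for full effect; higher means more IMPase inhibition seen as more IP1 and lower FRET ratio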
Target sequence (P97697 whole entry, looked up): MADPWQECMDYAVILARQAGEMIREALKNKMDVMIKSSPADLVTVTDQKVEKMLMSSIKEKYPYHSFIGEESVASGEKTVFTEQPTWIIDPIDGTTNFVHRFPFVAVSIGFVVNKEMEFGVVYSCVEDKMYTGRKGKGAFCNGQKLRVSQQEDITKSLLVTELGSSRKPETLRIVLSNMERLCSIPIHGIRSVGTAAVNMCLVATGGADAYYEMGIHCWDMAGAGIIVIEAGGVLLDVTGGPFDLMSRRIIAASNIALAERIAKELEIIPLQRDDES
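The IP-One HTRF competitive assay in carbachol-stimulated CHO-M1 cells quantifies cellular IP1. Compounds spanned up to 46 uM final, and activity is expressed as AC50 from concentration-response fits of the ratio and donor data.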
An asterisk follows results filed as active; ? = inconclusive; . = no result shown; ! = a repeat was not active; [ ] = another dose, or the depositor's remark. Unless noted, calls follow the shape of the dose curve; as a rule, active = well fitted inhibition curve with a large enough effect (not every such curve was filed as active); inconclusive = small, poorly fitted or top-dose-only effect, or another doubt; inactive = no such curve, though single readings can be large or run the other way. Unless noted, % is scaled to controls: 0 for no effect and ±100 for the full control effect.

SMILES | HPGD inh | PNC assembly inh | ALDH1A1 block | IMPase Li cell | IMPase inh
COc1ccc(S(=O)(=O)N2c3ccc(Cl)cc3[C@](O)(c3ccccc3Cl)[C@@H]2C(=O)N2CCC[C@H]2C(N)=O)cc1OC | 0.4% | . | 1.8% | -9.4% | .
Cc1cc(C(F)(F)F)nn1Cc1ccc(C(=O)NCc2ccco2)o1 | ? | ? | 17.8µM* | 14.5%[38.3 µM] | 0.0
O=C(Cn1c(SCC(=O)N2CCCc3ccccc32)nc2ccccc21)N1CCCC1 | -9.5% | -100.0* | -1.9% | 7.8% | -4.7
O=C(NC1CCCC1)C1CCC(CNS(=O)(=O)c2cccs2)CC1 (stereo not given) | 22.4µM* | 4.2 | 22.4µM* | -0.5% | .
Cc1ccc(S(=O)(=O)Nc2ccccc2-c2ccccc2NS(=O)(=O)c2ccc(C)cc2)cc1 | -15.0% | ? | -5.5% | 2.4%[38.3 µM] | 2.7
CCOc1ccc(C2c3c(oc4ccc(C)cc4c3=O)C(=O)N2c2nc(C)c(C)s2)cc1OC (stereo not given) | . | . | . | . | -2.2
Cc1ccc(Nc2c(-c3cc(Br)ccc3F)nc3cc(C)ccn23)cc1 | . | . | . | . | 5.5
COCC(C)NC(=O)c1cccc(Cl)c1 (stereo not given) | ? | -28.7 | 1.0% | -13.8%[38.3 µM] | -7.0
COc1cccc(NC(=O)Cc2nc(-c3ccccc3)sc2-c2ccc(C)cc2)c1 | ? | 80.5 | 25.1µM* | 6.9% | .
O=C(CSCc1ccc(Cl)cc1)NN=C1CCCCCC1 | -14.0% | -93.2* | 14.1µM* | 6.0% | .
N#C/C(=C(/O)COc1ccc(Br)cc1)c1nnc2n1CCCCC2 | . | . | -5.2% | -4.8% | .
O=C(N/N=C/c1coc2ccccc2c1=O)c1cccc([N+](=O)[O-])c1 | . | . | 28.2µM* | -2.2% | .
COc1ccc(C(=O)N/N=C/c2ccc(OC)c(OS(=O)(=O)c3ccccc3)c2)cc1 | -12.9% | -11.1 | 10µM* | 4.8% | .
CCCC[C@H]1C[C@@H]1[C@@H]1N(C(C)=O)[C@H](c2cccc(OC)c2)CC12CC2 | -10.0% | . | -8.9% | -2.3% | .
COc1ccc(C(=O)N=c2sc3cc(Cl)ccc3n2C)cc1 | . | . | . | . | 9.7
CC(=O)c1cc2c(cc1NC(=O)C1CCC1)OCO2 | . | . | ? | 0.0% | .
O=C(OCn1ncc(Br)c(Br)c1=O)c1ccccc1Cl | ? | -2.7 | 0.398µM* | ? | ?
O=C1CCc2cc(OCCCCc3nnnn3C3CCCCC3)ccc2N1 | -28.3% | ? | 25.1µM*! | -2.4% | 5.7
CCCn1c2ccc(F)cc2c2nnc(NN)nc21 | . | . | 4.47µM* | 10.4% | .
Cc1cc(C)nc(N2CCC(C(=O)Nc3ccc(Oc4ccccc4)cc3)CC2)n1 | 1.0% | 3.3 | 13.8% | 1.8%[38.3 µM] | 11.2[1.84 µM]
NS(=O)(=O)c1ccc(CCNC(=O)COC(=O)CN2C(=O)C3CCCCC3C2=O)cc1 (stereo not given) | . | . | -7.8% | -8.1% | .
CC(C)C[C@@H](N)C(=O)O | . | . | 7.5% | -4.6% | .
CCOC(=O)c1cc(CC)sc1/N=C/c1c(O)ccc2ccccc12 | -20.4% | -88.3* | ? | -10.2% | .
Cn1cc2cc([N+](=O)[O-])ccc2n1 | . | . | -4.9% | 11.8% | .
COc1cc(SC)ccc1C(=O)N1CCN(c2ccccc2)CC1 | . | . | -4.7% | -0.8% | .
SMILES | HPGD inh | PNC assembly inh | ALDH1A1 block | IMPase Li cell | IMPase inh
Cc1ccc2c(c1)c(=O)c1ccccc1n2CCCC(=O)Nc1ccc(C)c(F)c1 | . | . | . | . | -5.5
O=S(=O)(NCC1CCCO1)c1ccc(S(=O)(=O)N2CCc3ccccc3C2)cc1 (stereo not given) | -3.5% | -106.9* | 13.3% | 34.2%[38.3 µM] | 0.7[1.84 µM]
CN(C)CC(=O)Nc1cc(C(F)(F)F)ccc1Cl | -16.1% | ? | 5.2% | -0.2%[38.3 µM] | -4.1
C=CCOC(=O)C1=C[C@H](C2CC2)[C@@H](CCCO)[C@H](OCC)O1 | . | . | 28.2µM* | 0.4% | .
CN(C)S(=O)(=O)c1ccc(C(=O)NC2CCCc3ccccc32)cc1 (stereo not given) | . | . | 20µM* | 13.2% | .
O=C(c1sc2ccccc2c1Cl)N1CCN(c2ccc(F)cc2)CC1 | -23.3% | ? | ? | 9.7%[38.3 µM] | 9.6
CCOc1ccc(S(=O)(=O)N/N=C(\C)C2CCCCC2)cc1 | -8.3% | 44.5 | 1.78µM* | 2.6% | .
Cn1c(=O)oc2cc(S(=O)(=O)N3CCOCC3)ccc21 | -2.2% | -15.3 | 8.8% | -11.7%[38.3 µM] | -11.1
CCOC(=O)Cn1c(=O)n(Cc2ccco2)c(=O)c2ccc(C(=O)NCCc3ccccc3)cc21 | -11.7% | ? | 3.98µM* | 15.4%[38.3 µM] | -2.1
Cc1noc(C)c1COc1cccc(C(=O)NCc2ccccc2Cl)c1 | 15.8µM* | ? | -25.6% | 22.5%[38.3 µM] | 2.8
COc1ccc2[nH]c(C)c(C(=O)CN3CCc4cc(OC)c(OC)cc4C3)c2c1 | . | -20.2 | 10µM* | . | 11.3
COc1ccc(CCNC(=O)c2cc(-c3cc(C)ccc3O)n[nH]2)cc1OC | 3.98µM* | ? | 2.3% | 4.6%[38.3 µM] | 13.4
COC/C=C/C1=CC2=CC(=O)C(C)(OC(=O)c3ccc(Cl)nc3)C(=O)C2=CO1 (stereo not given) | -16.2% | . | 3.1% | 10.0% | .
FC(F)(F)c1cc(CO[C@H]2CCCN[C@H]2c2ccccc2)cc(C(F)(F)F)c1 | -6.0% | . | -2.7% | 16.0% | 0.1
NC(=O)C1=CN(C2OC(COP(=O)(O)OP(=O)(O)OC[C@H]3O[C@@H](n4cnc5c(N)ncnc54)[C@H](OP(=O)(O)O)[C@H]3O)C(O)C2O)C=CC1 (stereo not given in full) | -18.4% | . | 14.4% | 5.9% | .
CCCOC(=O)c1ccc(Oc2cn[nH]c2-c2ccc(OCC)cc2O)cc1 | -17.9% | -116.6* | -1.3% | -8.0%[38.3 µM] | 9.7
CCc1cc(=O)oc2cc(C)cc(OC(=O)c3ccco3)c12 | 0.4% | -7.9 | 10µM* | -13.7%[38.3 µM] | ?
CC(CCc1ccccc1)NC(=O)Cc1ccccc1 (stereo not given) | -12.2% | -21.6 | -2.5% | -0.4% | .
Oc1ccc(/C=N/N=C(c2ccccc2)c2ccccc2)c(O)c1O | 15.8µM* | -28.1 | 7.08µM* | 3.8% | -5.2
Cc1[nH]c2ccccc2c1Cc1nnc(SCc2ccccc2)o1 | -20.6% | 3.6 | -1.7% | 30.3%[38.3 µM] | 0.0
Clc1cc(Cl)c2nc(N3CCCCC3)sc2c1 | 22.4µM* | 3.4 | 22.4µM* | -2.4%[38.3 µM] | 4.8
CCCOc1ccc(N2C(=O)CC(N(Cc3ccc(OC)cc3)C(=S)Nc3ccccc3)C2=O)cc1 (stereo not given) | -6.2% | -14.4 | 3.0% | -7.6% | -2.6
CCN(CC)S(=O)(=O)c1ccc2c(c1)nc(CCC(=O)Nc1ccc3c(c1)OCO3)n2CC | -11.3% | 11.6 | 2.82µM* | 8.0% | .

From PubChem
